Consider 38 compounds from PubChem BioAssay (EPA / NIEHS).

Molecules are shown by their SMILES. Several values for one entry are separate records, joined by “and”; a condition that tells them apart may be missing. Equal entries are not always repeated. Results filed as inconclusive are left out. Activity calls are given as the source filed them. Rule for the calls: active = hit-call score of the fitted dose curve at least 0.9, where 1 is the maximum; inconclusive = response in the unintended direction; inactive = score below 0.9.

Broadly, the AC50 is the concentration at which the activity in the assay is half-maximal.

One assay is described as follows: ACEA_AR_agonist_AUC_viability: ACEA Biosciences xCELLigence Real-Time Cell Analysis on Androgen Receptor Agonism for Viability (AID 2283775).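 For AC50: viability read 80 hours after compound addition.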 Put shortly: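 Viability endpoint from xCELLigence impedance in 22Rv1 prostate cells at 80 h. Eight-point series, 100 uM maximum final.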
For the compound `COc1cc(OC)c2ccc(=O)oc2c1`, the AC50 is 0.94 µM (active).
Consider `CCCC[N+](C)(CCCC)CCCC`, for which the compound was classed as inactive.
Turning to `CC(C)(CO)CO`, the call was inactive.
In the case of `CCCCCCCCCCO[C@@H]1O[C@H](CO)[C@@H](O)[C@H](O)[C@H]1O`, the compound was called inactive.
On to `CCc1cccc(O)c1`, for which the outcome was inactive.
On the same count and under the same terms, the result for `FC(F)(F)c1ccc(Cl)c(Cl)c1` reads “inactive”; that for `CC(=O)c1ccc(O)cc1`, “inactive”.
In the case of `CCCCCCOc1ccc(O)cc1`, the half-maximal activity concentration (AC50) is 10.9 µM (active).
With `CCCCCCCCOC(C)=O`, the compound was classed as inactive.
For `CC12CCC(C1)C(C)(C)C2O` (stereo not given), the compound was classed as inactive.
As for `CC(O)CN` (stereo not given), the compound was classed as inactive.
Take `CCCCCC1CCC(=O)O1` (stereo not given): the result was inactive.
In the case of `C1=COCCC1`, the call was inactive.
The same measure, in the same setting: the result for `CC(=O)OC(C)(C)C1CC=C(C)CC1` (stereo not given) reads “inactive”; that for `CC(=O)C1C(=O)C=C(C)OC1=O` (stereo not given), “inactive”; that for `COC(=O)c1ccc(C(=O)OC)cc1`, “inactive”.
As to `CCC(C)C1CCCCC1=O` (stereo not given), the compound was called inactive.
On to `CCCCOCCOCCOCCO`, for which the call was inactive.
In the case of `O=C(c1ccc(OCCN2CCCCC2)cc1)c1c(-c2ccc(O)cc2)sc2cc(O)ccc12`, the AC50 is 50 µM (active).
`CC(=O)C1=C(C)[C@@H]2C[C@@]3(C1)[C@H](C)CC[C@H]3C2(C)C`: the outcome was inactive.
As to `CCCCC(CC)COCCO` (stereo not given), the call was inactive.
`CCCCN(CCCC)CCCCCCN(CCCC)CCCC`: the outcome was inactive.
In the case of `c1ccc2scnc2c1`, the compound was called inactive.
On the same count and under the same terms, the result for `c1ccc(OCCOc2ccccc2)cc1` reads “inactive”.
`CCC(C)(C)C1CCC(OC)CC1` (stereo not given): the compound was classed as inactive.
Same read-out and setting: the result for `CC1=CCC(C(C)(C)O)CC1` (stereo not given) reads “inactive”.
Turning to `CN1CCc2cccc3c2[C@H]1Cc1ccc(O)c(O)c1-3`, the AC50 is 11.4 µM (active).
Turning to `CC(C)(C)C1CCC(O)CC1` (stereo not given), the compound was classed as inactive.
With `COC(=O)C(C)Oc1ccc(Oc2ncc(C(F)(F)F)cc2Cl)cc1` (stereo not given), the result was inactive.
For `COC(=O)c1cccc(C(=O)OC)c1`, the result was inactive.
Take `CCC(C)(CCCC(C)C)OC(C)=O` (stereo not given): the result was inactive.
`CC(C)(C)c1cccc(O)c1`: the call was inactive.
On to `COc1ccc2[nH]cc(CCNC(C)=O)c2c1`, for which the compound was classed as inactive.
The same measure, in the same setting: the result for `C=CCCCCCCCCC(=O)OCC` reads “inactive”; that for `O=C(OCc1ccccc1)c1ccccc1O`, “inactive”.
On to `c1ccc(Cc2ccccc2)cc1`, for which the compound was classed as inactive.
For `CCCCCCCCCCOC(=O)c1ccccc1C(=O)OCCCCCCCC`, the compound was classed as inactive.
With `CC(CCO)CC(C)(C)C` (stereo not given), the compound was called inactive.

The nature of a further assay: ACEA_AR_antagonist_AUC_viability: ACEA Biosciences xCELLigence Real-Time Cell Analysis on Androgen Receptor Antagonism for Viability (AID 2283776).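 Note: area under impedance growth curve at 80 h after dosing as viability; hits lower the growth signal relative to DMSO meaning cytotoxicity.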 Put shortly:
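22Rv1 human prostate cancer cells were seeded on electrode plates, monitored overnight, then exposed to eight 1:4 dilutions from 100 uM final. Impedance-based growth kinetics at 80 h gave an AUC viability endpoint normalized to DMSO.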
Take `COc1cc(OC)c2ccc(=O)oc2c1`: the AC50 was 0.25 µM (active).
`CC(C)(CO)CO`: the compound was called inactive.
Consider `CCCCCCCCCCO[C@@H]1O[C@H](CO)[C@@H](O)[C@H](O)[C@H]1O`, for which the compound was called inactive.
Take `CCc1cccc(O)c1`: the result was inactive.
For `CCCCCCOc1ccc(O)cc1`, the AC50 was 10.4 µM (active).
Regarding `CCCCCCCCOC(C)=O`, the outcome was inactive.
On the same count and under the same terms, as for `CC12CCC(C1)C(C)(C)C2O` (stereo not given), the entry is “inactive”.
For the compound `CC(O)CN` (stereo not given), the call was inactive.
Consider `CCCCCC1CCC(=O)O1` (stereo not given), for which the outcome was inactive.
On to `C1=COCCC1`, for which the call was inactive.
Take `CC(=O)OC(C)(C)C1CC=C(C)CC1` (stereo not given): the result was inactive.
The same measure, in the same setting: as for `CC(=O)C1C(=O)C=C(C)OC1=O` (stereo not given), the entry is “inactive”; as for `COC(=O)c1ccc(C(=O)OC)cc1`, “inactive”; as for `CCC(C)C1CCCCC1=O` (stereo not given), “inactive”.
In the case of `CCCCOCCOCCOCCO`, the outcome was inactive.
Take `O=C(c1ccc(OCCN2CCCCC2)cc1)c1c(-c2ccc(O)cc2)sc2cc(O)ccc12`: the AC50 was 21.7 µM (active).
For the compound `CC(=O)C1=C(C)[C@@H]2C[C@@]3(C1)[C@H](C)CC[C@H]3C2(C)C`, the compound was called inactive.
For `CCCCC(CC)COCCO` (stereo not given), the outcome was inactive.
As to `c1ccc(OCCOc2ccccc2)cc1`, the result was inactive.
On to `CCC(C)(C)C1CCC(OC)CC1` (stereo not given), for which the outcome was inactive.
As to `CC1=CCC(C(C)(C)O)CC1` (stereo not given), the result was inactive.
Consider `CN1CCc2cccc3c2[C@H]1Cc1ccc(O)c(O)c1-3`, for which the AC50 is 4.25 µM (active).
For the compound `COC(=O)C(C)Oc1ccc(Oc2ncc(C(F)(F)F)cc2Cl)cc1` (stereo not given), the compound was classed as inactive.
Turning to `COC(=O)c1cccc(C(=O)OC)c1`, the call was inactive.
On to `CC(C)(C)c1cccc(O)c1`, for which the result was inactive.
The same measure, in the same setting: as for `C=CCCCCCCCCC(=O)OCC`, the entry is “inactive”.
Consider `O=C(OCc1ccccc1)c1ccccc1O`, for which the compound was called inactive.
In the case of `c1ccc(Cc2ccccc2)cc1`, the half-maximal activity concentration (AC50) was 9.27 µM (active).
For the compound `CCCCCCCCCCOC(=O)c1ccccc1C(=O)OCCCCCCCC`, the result was inactive.
Turning to `CC(CCO)CC(C)(C)C` (stereo not given), the result was inactive.

The nature of a further assay: ACEA_ER_AUC_viability: ACEA Biosciences xCELLigence Real-Time Cell Analysis on Estrogen Receptor Agonism for Viability (AID 2283782).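 Note: hit means loss of impedance signal meaning reduced cell growth or viability.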 Put shortly:
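Read-out: real-time electrical impedance (RT-CES) area under curve, loss of signal taken as reduced viability, normalized to DMSO baseline. T-47D cells, charcoal-stripped serum medium, compounds up to 100 uM final, continuous exposure, 80 h.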
On to `CCCC[N+](C)(CCCC)CCCC`, for which the compound was called inactive.
With `CC(C)(CO)CO`, the result was inactive.
As to `CCCCCCCCCCO[C@@H]1O[C@H](CO)[C@@H](O)[C@H](O)[C@H]1O`, the AC50 was 80.3 µM (active).
Take `CCc1cccc(O)c1`: the compound was called inactive.
Regarding `FC(F)(F)c1ccc(Cl)c(Cl)c1`, the compound was classed as inactive.
For `CC(=O)c1ccc(O)cc1`, the outcome was inactive.
Consider `CCCCCCOc1ccc(O)cc1`, for which the AC50 is 67.3 µM (active).
For `CCCCCCCCOC(C)=O`, the call was inactive.
As for `CC12CCC(C1)C(C)(C)C2O` (stereo not given), the compound was called inactive.
The same measure, in the same setting: as for `CC(O)CN` (stereo not given), the entry is “inactive”.
On to `CCCCCC1CCC(=O)O1` (stereo not given), for which the compound was classed as inactive.
Same read-out and setting: as for `C1=COCCC1`, the entry is “inactive”.
For `CC(=O)OC(C)(C)C1CC=C(C)CC1` (stereo not given), the half-maximal activity concentration (AC50) was 79 µM (active).
As for `CC(=O)C1C(=O)C=C(C)OC1=O` (stereo not given), the result was inactive.
With `COC(=O)c1ccc(C(=O)OC)cc1`, the call was inactive.
`CCC(C)C1CCCCC1=O` (stereo not given): the compound was called inactive.
Take `O=C(c1ccc(OCCN2CCCCC2)cc1)c1c(-c2ccc(O)cc2)sc2cc(O)ccc12`: the AC50 is 11.1 µM (active) and 17.8 µM (active) and 18 µM (active).
Same read-out and setting: as for `CC(=O)C1=C(C)[C@@H]2C[C@@]3(C1)[C@H](C)CC[C@H]3C2(C)C`, the figure is 88.1 µM (active).
With `CCCCC(CC)COCCO` (stereo not given), the call was inactive.
On to `CCCCN(CCCC)CCCCCCN(CCCC)CCCC`, for which the compound was classed as inactive.
For the compound `c1ccc2scnc2c1`, the call was inactive.
As for `c1ccc(OCCOc2ccccc2)cc1`, the call was inactive.
Still for that read-out and setting: as for `CCC(C)(C)C1CCC(OC)CC1` (stereo not given), the entry is “inactive”.
In the case of `CN1CCc2cccc3c2[C@H]1Cc1ccc(O)c(O)c1-3`, the concentration at half-maximal activity (AC50) is 7.27 µM (active).
Take `CC(C)(C)C1CCC(O)CC1` (stereo not given): the outcome was inactive.
On to `COC(=O)C(C)Oc1ccc(Oc2ncc(C(F)(F)F)cc2Cl)cc1` (stereo not given), for which the result was inactive.
`CCC(C)(CCCC(C)C)OC(C)=O` (stereo not given): the call was inactive.
Take `COc1ccc2[nH]cc(CCNC(C)=O)c2c1`: the result was inactive.
Turning to `C=CCCCCCCCCC(=O)OCC`, the outcome was inactive.
As to `O=C(OCc1ccccc1)c1ccccc1O`, the AC50 is 94.3 µM (active).
As for `c1ccc(Cc2ccccc2)cc1`, the call was inactive.
For the compound `CC(CCO)CC(C)(C)C` (stereo not given), the result was inactive.
